This assay is described as follows: fluorescence polarization artefacts, biochemical, 57K campaign, artefact control, dose response (AID 1342). The settings on record: PKD fluorescence polarization interference counter-screen. A general note: Polarisation of emitted light reports the rotation of a fluorescent probe.

The record followed here is PubChem BioAssay AID1342 (University of Pittsburgh Molecular Library Screening Center, 2008).

Values without a mark were called inactive. No rule for the calls is given here.

As for `C/C(=N\Nc1ncc(Cl)cc1Cl)c1ccccn1`, the IC50 – broadly, the concentration that gives 50% inhibition – is 16.7 µM.
